Key:
Test in all cases: DAPPL (digital affinity profiling via proximity ligation, sequencing); 10 mM Tris-HCl pH 7.5, 50 mM NaCl, 1 mM DTT, 4% glycerol, room temperature, 30 min; GST-TFs on glutathione beads, 16-mer random dsDNA library, 0.1% formaldehyde crosslink after washing; high values mean tight binding
FEV = target: T1, FEV (Homo sapiens, UniProt Q99581 1-238); conditions: protein: recombinant; tags: N-terminal GST; dsDNA, one strand shown
T1 sequence: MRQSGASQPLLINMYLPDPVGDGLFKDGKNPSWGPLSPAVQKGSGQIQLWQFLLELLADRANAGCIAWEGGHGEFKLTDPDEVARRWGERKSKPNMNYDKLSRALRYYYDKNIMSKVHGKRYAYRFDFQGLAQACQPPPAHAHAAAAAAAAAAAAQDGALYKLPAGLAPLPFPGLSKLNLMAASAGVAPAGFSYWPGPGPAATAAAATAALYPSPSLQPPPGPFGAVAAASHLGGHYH
In short: (§1)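 Sequencing on an Illumina NextSeq500 followed washing, crosslinking with 0.1% formaldehyde, proximity ligation (BsaI/T4 ligase, 1 h, 37 °C) and PCR amplification of pools that had been incubated for 30 min at room temperature with 200 nmole of a random double-stranded 16-mer DNA library in Tris/NaCl/DTT/glycerol buffer. Each pool held DNA-barcoded human transcription factors, expressed in yeast as GST fusions and captured on glutathione beads, plus a tag-only sample. Binding signal is a hexamer's read frequency for a factor divided by its frequency in the tag-only sample.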

ETV5 = ETV5 (Homo sapiens, UniProt P41161 1-510); conditions: protein: recombinant; tags: N-terminal GST; dsDNA, one strand shown
In short: as §1

HSF1 = HSF1 (Homo sapiens, UniProt Q00613 1-529); conditions: protein: recombinant; tags: N-terminal GST; chain copies: 3; dsDNA, one strand shown
In short: as §1

SPIC = target: T2, SPIC (Homo sapiens, UniProt Q8N5J4 1-248); conditions: protein: recombinant; tags: N-terminal GST; dsDNA, one strand shown
T2 sequence: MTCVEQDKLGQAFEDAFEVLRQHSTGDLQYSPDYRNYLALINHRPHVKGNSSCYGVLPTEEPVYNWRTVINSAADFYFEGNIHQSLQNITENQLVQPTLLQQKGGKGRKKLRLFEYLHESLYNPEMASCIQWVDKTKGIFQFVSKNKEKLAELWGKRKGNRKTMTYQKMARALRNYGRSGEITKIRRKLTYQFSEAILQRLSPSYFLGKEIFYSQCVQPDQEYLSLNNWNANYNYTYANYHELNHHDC
In short: as §1

ELF4 = ELF4 (Homo sapiens, UniProt Q99607 1-663); conditions: protein: recombinant; tags: N-terminal GST; dsDNA, one strand shown
In short: as §1

ELK4 = target: T3, ELK4 (Homo sapiens, UniProt P28324-2 1-405); conditions: protein: recombinant; tags: N-terminal GST; dsDNA, one strand shown
T3 sequence: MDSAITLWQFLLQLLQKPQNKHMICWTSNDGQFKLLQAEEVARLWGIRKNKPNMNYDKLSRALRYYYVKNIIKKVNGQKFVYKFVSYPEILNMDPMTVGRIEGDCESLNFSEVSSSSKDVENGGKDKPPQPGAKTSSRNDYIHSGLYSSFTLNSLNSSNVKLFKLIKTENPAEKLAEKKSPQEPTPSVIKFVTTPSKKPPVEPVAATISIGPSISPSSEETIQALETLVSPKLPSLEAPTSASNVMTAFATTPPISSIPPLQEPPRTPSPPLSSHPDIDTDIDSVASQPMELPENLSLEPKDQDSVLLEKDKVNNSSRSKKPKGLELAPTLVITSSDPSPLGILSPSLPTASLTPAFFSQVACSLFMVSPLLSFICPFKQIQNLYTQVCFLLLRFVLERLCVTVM
In short: as §1

ETV2 = target: T4, ETV2 (Homo sapiens, UniProt O00321 1-342); conditions: protein: recombinant; tags: N-terminal GST; dsDNA, one strand shown
T4 sequence: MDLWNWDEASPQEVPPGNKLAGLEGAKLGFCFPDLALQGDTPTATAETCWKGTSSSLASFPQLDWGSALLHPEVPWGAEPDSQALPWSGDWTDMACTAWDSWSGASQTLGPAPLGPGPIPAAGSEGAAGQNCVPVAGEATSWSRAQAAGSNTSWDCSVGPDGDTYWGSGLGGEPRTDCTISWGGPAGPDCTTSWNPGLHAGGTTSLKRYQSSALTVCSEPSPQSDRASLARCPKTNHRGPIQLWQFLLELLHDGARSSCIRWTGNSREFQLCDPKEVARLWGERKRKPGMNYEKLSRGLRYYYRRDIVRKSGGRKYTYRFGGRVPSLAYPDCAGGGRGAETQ
In short: as §1

ELF3 = target: T5, ELF3 (Homo sapiens, UniProt P78545 1-371); conditions: protein: recombinant; tags: N-terminal GST; dsDNA, one strand shown
T5 sequence: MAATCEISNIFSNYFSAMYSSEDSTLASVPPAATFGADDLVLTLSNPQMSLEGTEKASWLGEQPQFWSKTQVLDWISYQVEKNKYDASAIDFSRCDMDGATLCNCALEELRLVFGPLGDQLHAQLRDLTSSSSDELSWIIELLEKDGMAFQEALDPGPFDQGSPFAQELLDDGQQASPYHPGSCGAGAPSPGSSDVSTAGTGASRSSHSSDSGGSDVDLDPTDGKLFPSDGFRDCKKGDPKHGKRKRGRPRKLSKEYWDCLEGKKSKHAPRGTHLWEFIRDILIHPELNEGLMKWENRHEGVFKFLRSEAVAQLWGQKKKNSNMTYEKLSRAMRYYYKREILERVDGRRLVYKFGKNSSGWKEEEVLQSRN
In short: as §1

CRX = CRX (Homo sapiens, UniProt O43186 1-299); conditions: protein: recombinant; tags: N-terminal GST; dsDNA, one strand shown
In short: as §1

ETV1 = ETV1 (Homo sapiens, UniProt P50549 1-477); conditions: protein: recombinant; tags: N-terminal GST; dsDNA, one strand shown
In short: as §1

Sequence of ETV5 (P41161 whole entry): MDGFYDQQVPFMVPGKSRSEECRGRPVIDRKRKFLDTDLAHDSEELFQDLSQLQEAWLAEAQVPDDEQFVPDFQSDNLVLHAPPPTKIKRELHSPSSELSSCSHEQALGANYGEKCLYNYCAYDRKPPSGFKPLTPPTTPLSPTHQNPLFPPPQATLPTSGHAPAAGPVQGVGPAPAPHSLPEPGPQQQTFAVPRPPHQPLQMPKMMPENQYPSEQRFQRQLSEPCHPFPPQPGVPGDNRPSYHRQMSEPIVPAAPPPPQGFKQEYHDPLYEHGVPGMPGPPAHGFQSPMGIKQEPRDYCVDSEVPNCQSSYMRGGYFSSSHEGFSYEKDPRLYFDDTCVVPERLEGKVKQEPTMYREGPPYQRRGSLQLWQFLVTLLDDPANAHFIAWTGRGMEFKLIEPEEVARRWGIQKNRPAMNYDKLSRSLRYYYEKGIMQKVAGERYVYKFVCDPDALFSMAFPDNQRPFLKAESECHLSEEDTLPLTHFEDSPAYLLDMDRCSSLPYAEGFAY
Sequence of ETV1 (P50549 whole entry): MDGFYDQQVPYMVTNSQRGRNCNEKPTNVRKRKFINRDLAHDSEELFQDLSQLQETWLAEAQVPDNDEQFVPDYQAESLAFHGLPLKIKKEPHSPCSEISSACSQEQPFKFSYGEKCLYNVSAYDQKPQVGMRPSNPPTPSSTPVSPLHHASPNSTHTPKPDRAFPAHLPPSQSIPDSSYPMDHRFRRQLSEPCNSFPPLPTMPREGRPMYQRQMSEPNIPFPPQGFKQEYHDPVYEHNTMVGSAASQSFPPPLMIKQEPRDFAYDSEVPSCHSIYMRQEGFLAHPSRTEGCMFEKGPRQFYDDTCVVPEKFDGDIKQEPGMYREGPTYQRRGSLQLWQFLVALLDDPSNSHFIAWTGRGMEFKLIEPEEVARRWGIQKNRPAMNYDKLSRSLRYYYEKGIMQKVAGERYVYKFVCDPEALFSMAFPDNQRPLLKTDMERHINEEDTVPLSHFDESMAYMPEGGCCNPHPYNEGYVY
Sequence of CRX (O43186 whole entry): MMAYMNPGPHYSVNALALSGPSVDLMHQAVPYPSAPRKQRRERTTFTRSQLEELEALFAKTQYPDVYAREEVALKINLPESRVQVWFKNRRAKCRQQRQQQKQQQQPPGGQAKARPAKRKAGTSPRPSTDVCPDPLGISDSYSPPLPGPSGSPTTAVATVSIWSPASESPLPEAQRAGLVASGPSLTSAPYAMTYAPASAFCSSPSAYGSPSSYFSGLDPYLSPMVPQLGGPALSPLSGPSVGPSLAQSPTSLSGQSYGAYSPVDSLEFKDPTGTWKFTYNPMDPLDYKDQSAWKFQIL
Sequence of ELF4 (Q99607 whole entry): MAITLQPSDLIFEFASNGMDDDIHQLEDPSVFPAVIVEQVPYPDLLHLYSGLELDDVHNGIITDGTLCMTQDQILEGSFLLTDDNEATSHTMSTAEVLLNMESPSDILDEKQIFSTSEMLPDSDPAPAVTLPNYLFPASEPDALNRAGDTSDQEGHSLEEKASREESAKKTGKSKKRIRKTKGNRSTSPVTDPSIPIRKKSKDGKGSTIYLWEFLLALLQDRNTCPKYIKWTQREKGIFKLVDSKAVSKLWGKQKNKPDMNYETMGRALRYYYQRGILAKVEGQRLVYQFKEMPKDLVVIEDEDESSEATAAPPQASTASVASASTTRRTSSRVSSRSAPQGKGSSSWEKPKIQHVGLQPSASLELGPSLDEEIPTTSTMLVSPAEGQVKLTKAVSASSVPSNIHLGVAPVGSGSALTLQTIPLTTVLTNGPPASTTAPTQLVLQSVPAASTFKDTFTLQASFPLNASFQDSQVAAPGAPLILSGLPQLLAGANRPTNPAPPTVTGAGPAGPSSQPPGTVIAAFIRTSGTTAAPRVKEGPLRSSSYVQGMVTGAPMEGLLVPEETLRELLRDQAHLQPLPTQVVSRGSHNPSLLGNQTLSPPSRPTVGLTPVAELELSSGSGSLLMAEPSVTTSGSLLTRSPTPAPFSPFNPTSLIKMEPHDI
Sequence of HSF1 (Q00613 whole entry): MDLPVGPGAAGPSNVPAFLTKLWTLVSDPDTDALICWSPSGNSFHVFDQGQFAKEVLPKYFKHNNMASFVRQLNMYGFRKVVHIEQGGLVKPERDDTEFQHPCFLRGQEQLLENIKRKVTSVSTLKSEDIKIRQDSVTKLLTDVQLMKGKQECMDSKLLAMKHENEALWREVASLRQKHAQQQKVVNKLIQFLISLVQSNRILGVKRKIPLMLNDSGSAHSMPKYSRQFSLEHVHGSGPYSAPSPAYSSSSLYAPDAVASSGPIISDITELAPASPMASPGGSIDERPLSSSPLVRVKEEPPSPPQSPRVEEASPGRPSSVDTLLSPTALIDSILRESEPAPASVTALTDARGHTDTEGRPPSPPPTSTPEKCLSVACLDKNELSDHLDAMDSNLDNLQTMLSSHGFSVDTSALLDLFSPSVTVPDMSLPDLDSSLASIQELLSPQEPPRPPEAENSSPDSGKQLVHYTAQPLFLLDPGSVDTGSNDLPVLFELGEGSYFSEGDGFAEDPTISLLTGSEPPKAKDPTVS

AAGTTA
binding signal (FEV): 1.15 fold enrichment (6-mer frequency, TF over GST control) | binding signal (ETV5): 1.26 fold enrichment (6-mer frequency, TF over GST control) | binding signal (HSF1): 1.09 fold enrichment (6-mer frequency, TF over GST control) | binding signal (SPIC): 1.27 fold enrichment (6-mer frequency, TF over GST control) | binding signal (ELF4): 1.28 fold enrichment (6-mer frequency, TF over GST control) | binding signal (ELK4): 1.19 fold enrichment (6-mer frequency, TF over GST control) | binding signal (ETV2): 1.27 fold enrichment (6-mer frequency, TF over GST control) | binding signal (ELF3): 1.15 fold enrichment (6-mer frequency, TF over GST control) | binding signal (CRX): 1.26 fold enrichment (6-mer frequency, TF over GST control) | binding signal (ETV1): 1.23 fold enrichment (6-mer frequency, TF over GST control)

From article PMC7862700, “An all-to-all approach to the identification of sequence-specific readers for epigenetic DNA modifications on cytosine”
